PrP UTR inh: suppresses PrP 5' UTR mRNA reporter expression; cell-based PrP 5' UTR mRNA reporter, plate reader; hit rate 0.35% among 340,000; inhibition, % (concentration not given with the values); in the data active = inhibition above about 52%; note: 0 = median of the neutral control wells
PriA SSB inh: K. pneumoniae PriA-SSBct interaction inhibition. hit rate 0.6% among 430,000. AlphaScreen SSBct-PriA binding, biotinylated peptide. inhibition, % at 33 µM; in the data active = inhibition mostly above about 37%, no sharp cut-off; inactive = mostly below about 20%;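 note: plate controls were negative control peptide for no effect and reference peptide for full effect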
TcdB inh: inhibitors of Clostridioides difficile toxin B glycohydrolase. TcdB glycohydrolase enzymatic assay, plate reader. inhibition, % at 9.99 µM. hit rate 0.24% among 350,000; in the data active = inhibition above about 10%
Target sequence (P18177 whole entry, looked up): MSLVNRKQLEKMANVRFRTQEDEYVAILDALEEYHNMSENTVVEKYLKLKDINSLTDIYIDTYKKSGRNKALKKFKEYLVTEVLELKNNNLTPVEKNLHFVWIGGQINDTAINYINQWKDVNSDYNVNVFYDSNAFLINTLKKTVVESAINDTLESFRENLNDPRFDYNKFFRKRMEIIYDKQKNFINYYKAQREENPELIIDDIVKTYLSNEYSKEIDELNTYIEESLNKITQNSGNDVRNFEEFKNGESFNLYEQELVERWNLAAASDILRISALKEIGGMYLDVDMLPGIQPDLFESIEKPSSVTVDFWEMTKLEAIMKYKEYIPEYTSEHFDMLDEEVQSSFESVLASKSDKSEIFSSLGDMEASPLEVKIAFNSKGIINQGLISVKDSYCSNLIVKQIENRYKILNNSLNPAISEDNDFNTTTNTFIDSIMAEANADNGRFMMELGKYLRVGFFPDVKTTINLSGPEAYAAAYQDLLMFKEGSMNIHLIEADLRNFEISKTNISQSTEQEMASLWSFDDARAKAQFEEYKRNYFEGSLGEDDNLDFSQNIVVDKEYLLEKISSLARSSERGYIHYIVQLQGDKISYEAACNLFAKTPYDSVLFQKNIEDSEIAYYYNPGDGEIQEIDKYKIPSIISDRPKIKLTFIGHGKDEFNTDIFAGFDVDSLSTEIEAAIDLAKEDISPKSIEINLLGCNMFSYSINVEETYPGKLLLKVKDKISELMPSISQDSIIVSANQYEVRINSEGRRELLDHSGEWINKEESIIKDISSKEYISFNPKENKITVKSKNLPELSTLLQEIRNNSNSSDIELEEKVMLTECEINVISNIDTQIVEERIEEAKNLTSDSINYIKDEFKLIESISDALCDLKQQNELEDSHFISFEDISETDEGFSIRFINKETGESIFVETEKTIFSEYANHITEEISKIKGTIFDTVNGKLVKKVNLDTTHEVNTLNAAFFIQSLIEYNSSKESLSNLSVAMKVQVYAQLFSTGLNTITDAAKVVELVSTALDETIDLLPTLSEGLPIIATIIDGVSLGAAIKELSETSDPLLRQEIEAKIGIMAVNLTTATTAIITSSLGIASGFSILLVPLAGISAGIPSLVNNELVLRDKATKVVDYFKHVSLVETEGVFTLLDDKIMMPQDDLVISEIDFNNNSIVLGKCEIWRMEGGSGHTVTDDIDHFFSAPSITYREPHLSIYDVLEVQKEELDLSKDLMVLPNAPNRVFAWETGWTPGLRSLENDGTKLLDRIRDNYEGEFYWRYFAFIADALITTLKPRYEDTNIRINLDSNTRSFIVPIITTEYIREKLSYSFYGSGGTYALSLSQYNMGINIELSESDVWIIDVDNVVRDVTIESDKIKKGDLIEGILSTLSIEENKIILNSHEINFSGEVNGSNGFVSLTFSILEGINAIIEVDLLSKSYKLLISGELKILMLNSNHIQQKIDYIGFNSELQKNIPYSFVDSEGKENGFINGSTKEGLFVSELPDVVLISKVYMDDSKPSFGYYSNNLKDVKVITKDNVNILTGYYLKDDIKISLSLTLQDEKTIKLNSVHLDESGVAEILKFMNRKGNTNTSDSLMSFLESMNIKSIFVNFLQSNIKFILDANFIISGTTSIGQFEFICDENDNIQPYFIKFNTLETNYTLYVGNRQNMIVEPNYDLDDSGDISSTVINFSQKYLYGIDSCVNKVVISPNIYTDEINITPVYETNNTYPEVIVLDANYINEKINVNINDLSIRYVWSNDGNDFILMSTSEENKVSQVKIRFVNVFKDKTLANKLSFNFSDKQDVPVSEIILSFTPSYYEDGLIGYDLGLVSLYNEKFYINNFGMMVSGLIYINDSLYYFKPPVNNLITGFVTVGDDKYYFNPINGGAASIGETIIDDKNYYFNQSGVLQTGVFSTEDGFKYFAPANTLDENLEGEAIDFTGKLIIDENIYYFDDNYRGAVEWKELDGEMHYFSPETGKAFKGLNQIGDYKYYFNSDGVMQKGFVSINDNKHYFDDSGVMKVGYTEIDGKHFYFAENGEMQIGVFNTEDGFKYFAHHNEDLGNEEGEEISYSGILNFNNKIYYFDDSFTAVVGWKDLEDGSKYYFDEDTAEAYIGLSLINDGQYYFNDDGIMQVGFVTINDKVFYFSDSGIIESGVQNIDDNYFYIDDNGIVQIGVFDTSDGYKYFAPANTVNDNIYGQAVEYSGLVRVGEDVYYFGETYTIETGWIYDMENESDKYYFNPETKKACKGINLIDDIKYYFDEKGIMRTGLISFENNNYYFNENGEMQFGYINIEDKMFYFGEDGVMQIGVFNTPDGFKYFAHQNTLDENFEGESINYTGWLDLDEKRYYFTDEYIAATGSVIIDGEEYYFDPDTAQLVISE
FadD28 binding: M. tuberculosis FadD28 bisubstrate binding inhibition | FadD28 bisubstrate probe binding, fluorescence polarization | inhibition, % at 12.5 µM | hit rate 0.22% among 360,000 | AID 588549; in the data active = inhibition above about 8.5%, passing the limit was not always enough
Mtb hypoxia inh: inhibitors of hypoxia-regulated fluorescent reporter in Mycobacterium tuberculosis; M. tuberculosis hypoxia-regulated fluorescent reporter, fluorescence; fluorescence inhibition, % (test concentration not listed); hit rate 0.1% among 300,000; in the data active = fluorescence inhibition mostly above about 23%, no sharp cut-off; inactive = mostly below about 17%
BioA inh: blocks M. tuberculosis BioA enzyme activity; purified M. tuberculosis BioA enzyme, plate reader; inhibition, % at 9.99 µM; hit rate 0.096% among 360,000; AID 602481; in the data active = inhibition above about 40%
PrP 5UTR single: prion 5' UTR mRNA inhibition, cherry-pick retest | hit rate 48% among 1,100 | inhibition, % at 2.5 µM | shares compounds with PrP UTR inh | cell-based prion protein 5' UTR reporter, plate reader; in the data active = inhibition above about 54%
* = called active by the depositor; i = inactive; ? = inconclusive; . = no result given. An excerpt weighted towards active compounds, which were near 1% of everything screened.

SMILES | PrP UTR inh | PriA SSB inh | TcdB inh | FadD28 binding | Mtb hypoxia inh | BioA inh | PrP 5UTR single
CCCCn1c(-c2ccccc2)nc2c(=O)n(C)c(=O)[nH]c21 | 78* | -10 | . | -1 | 7 | -2 | 5
CN(C(=O)COC(=O)c1cc(Br)c(Br)s1)C1CCS(=O)(=O)C1 (stereo unspecified) | 6 | -15 | . | -1 | 2 | . | .
COCCCNc1nc2cc(OC)c(OC)cc2c2nc(-c3ccccc3)nn12 | -1 | 1 | 2 | 0 | -6 | . | .
O=C(N[C@H](Cc1ccccc1)C(=O)N(CCC1=CCCCC1)CC1CC1)[C@H]1O[C@@H](n2ccc(=O)[nH]c2=O)[C@H](O)[C@@H]1O | . | . | 1 | . | . | . | .
CC(C)(C)OC(=O)NN=Cc1ccc([N+](=O)[O-])s1 | . | 8 | . | . | 4 | . | .
CCCCOCC(O)CCc1n[nH]c(=S)n1-c1ccccc1 (stereo unspecified) | 80* | 2 | 0 | -1 | 17 | . | 5
C#CCOCCOCCOCCNc1nc(N2CCN(C(=O)C(C)n3cc(CCC(=O)O)nn3)CC2)nc(N2CCN(C(=O)C(C(C)O)n3cc(CCCCN)nn3)CC2)n1 (stereo unspecified) | . | . | . | . | -1 | . | .
N#CC1=C(N)OC2=C(CCc3ccccc32)C1c1ccccc1 (stereo unspecified) | 58* | -13 | . | -2 | 18 | . | 90*
COc1cc(OC)cc(-c2cc3cc4c(cc3cn2)OCO4)c1 | 62* | -1 | . | -10 | . | -1 | 81*
CN(CCc1ccccc1)C(=O)c1cccc(NC(=O)Cc2cccc(NC(=O)C3CCCN(C(=O)C4CC4)C3)c2)c1 (stereo unspecified) | 53* | 3 | 1 | -1 | -6 | -1 | -59
COc1ccc(Nc2ccc(S(=O)(=O)N3CCCCC3)cc2[N+](=O)[O-])cc1 | -5 | 29 | . | -1 | . | -1 | .
O=C(CC1Oc2ccccc2NC1=O)NCCCN1CCN(C2CCCCC2)CC1 (stereo unspecified) | 70* | 0 | 1 | 0 | . | -2 | -12
C=CCN(CC=C)S(=O)(=O)c1ccc(NC(=S)NC(=O)/C=C/c2ccccc2)cc1 | 59* | 3 | . | -3 | . | -6 | -9
CC1CCN(C(=O)c2ccc(COc3ccccc3Cl)o2)CC1 | 77* | -25 | . | 0 | 2 | 1 | -6
O=C(NC(=S)N1CCN(CCO)CC1)C12CC3CC(CC(C3)C1)C2 | 80* | -21 | 2 | -2 | -7 | 0 | 1
Cc1nc(SCC(=O)Nc2ccccc2C(F)(F)F)cc(-c2ccccn2)n1 | . | -8 | . | . | . | . | .
Oc1ccccc1N=Cc1c(O)ccc2ccccc12 | -10 | 3 | 1 | 0 | 21 | 0 | .
COc1ccc(Cl)cc1NC(=O)/C=C\C(=O)O | 70* | 5 | . | -3 | 14 | -2 | -10
CC(C)(C)c1nc2c(s1)CCc1onc(-c3ccc(Br)cc3)c1-2 | -13 | -9 | 1 | -3 | 1 | -3 | .
COc1cccc(-c2ccc3ncnc(NCc4cc(C)cs4)c3c2)c1 | 61* | -23 | 1 | -10 | 11 | 0 | -3
CC=Cc1ccc2n(c1=O)C[C@H]1[C@H](CO)[C@@H](C(=O)NCCC)N(Cc3cocn3)[C@@H]21 (mixture of isomers) | . | . | -1 | . | . | 0 | .
Cc1cccc(/C=C2\CCC(=C3SCCCS3)C2=O)c1 | 55* | 11 | . | -1 | . | . | ?
O=C(CN1C(=O)c2ccccc2C1=O)NCC(=O)OCC(=O)c1ccc(Br)cc1 | -24 | -9 | . | -2 | . | . | .
COc1ccc(F)cc1-c1cc(NC=O)c2ncc(-c3cc(OC)c(OC)c(OC)c3)n2c1 | . | . | 2 | -1 | . | -1 | .
Cc1ccc(/C([O-])=C(/C(=S)NCc2ccc3c(c2)OCO3)[n+]2ccc(N(C)C)cc2)c(C)c1 | 66* | . | 1 | 1 | 17 | . | -10
SMILES | PrP UTR inh | PriA SSB inh | TcdB inh | FadD28 binding | Mtb hypoxia inh | BioA inh | PrP 5UTR single
CC(=O)OCC12CC(OC(=O)CC(C)C)C(C)=CC1OC1C(O)C(OC(C)=O)C2(C)C12CO2 (stereo unspecified) | 91* | -1 | 1 | -1 | . | . | 93*
Cc1ccc(C(=O)c2cc([N+](=O)[O-])ccc2N2CCCCC2)cc1 | 56* | 1 | . | -7 | 0 | . | 86*
C=CC[n+]1c(C)csc1Nc1ccc(C)cc1 | -21 | 33 | -3 | -1 | 7 | . | .
CCC(C)NC(=O)CSc1nc2c(sc(=S)n2-c2cc(Cl)ccc2OC)c(=O)[nH]1 (stereo unspecified) | -22 | 0 | -1 | -13 | -5 | 0 | .
CN(C)CC(C)(C)CNS(=O)(=O)c1ccc(OC(F)(F)F)cc1 | 59* | 3 | 1 | -1 | 6 | . | 2
O=C(Nc1ccccn1)c1ccc(C(=O)c2ccccc2)cc1 | -118 | -4 | 3 | 0 | 6 | 2 | .
CCN(CCO)c1ccc(N=Nc2cc(C)[nH]n2)cc1 | 61* | -1 | 0 | -1 | 18 | . | 62*
